# Source: PubChem (National Center for Advancing Translational Sciences (NCATS))
# Pf growth 96h = inhibits malaria parasite growth, 96 h; P. falciparum luciferase reporter growth, 96 h; Potency, µM (titrated, usually from 28.7 µM), for inactives: at the top dose activity change, negative = inhibition, hits mostly inhibitors; actives 6.9% (n = 320,000); AID 504834; also: potency is read from the fitted curve at half-maximal effect; % is scaled to controls: 0 for no effect and ±100 for the full control effect
#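 Infected RBCs, 2% Hct / 0.05% parasitemia final; luciferase-reporter P. falciparum; cpd 96 h, 37 C, 5% CO2; luciferase detection reagent; luminescence.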
# Shiga toxin inh = Shiga toxin inhibition; Vero cells, Shiga toxin protein synthesis inhibition reporter; inhibition, % at 38.7 µM; actives 9.2% (n = 290,000); AID 2315; in the data active = inhibition mostly above about 28%, no sharp cut-off; inactive = mostly below about 43%; also: 0% is about no effect
# NS1 inh = influenza NS1 inhibition | Potency, µM (highest dose often 46.1 µM), for the others: top-dose activity, positive = more growth | actives 0.4% (n = 270,000) | AID 2326; calls by dose curve; also: potency is read from the fitted curve at half-maximal effect; actives are rising curves; nearly all actives have a fitted effect of over 50% in size
#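 Compounds were scored for reversing the slow growth caused by influenza A NS1 in S. cerevisiae, measured by optical density at 600 nm. Assay medium contained 2% galactose at pH 6.0; NS1-free yeast of the same strain were the positive control.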
# Pf growth 48h = inhibits P. falciparum growth in the first generation, 48 h. P. falciparum luciferase growth in erythrocytes, 48 h. actives 5.9% (n = 310,000). AID 504832. Potency, µM (series often up to 28.7 µM), inactives show at the top dose activity change, negative = inhibition, usual class: inhibitors; also: potency is read from the fitted curve at half-maximal effect; % is scaled to controls: 0 for no effect and ±100 for the full control effect
#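 Parasite viability was followed by luminescence of a genomically integrated firefly luciferase. Cultures held 0.1% parasitemia at 2% hematocrit (final), incubated under 5% CO2 at 37 C.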
# CHX counter = affects cycloheximide protein synthesis inhibition readout, counter-screen; cell reporter, cycloheximide protein synthesis inhibition counterscreen; max response, %; actives 12% (n = 300,000); in the data active = max response mostly above about 13%, no sharp cut-off; inactive = mostly below about 14%; also: read at 38.3 µM for the half of the compounds with a filed dose; 0% is about no effect
# SARS PLP yeast = inhibitors of SARS-CoV papain-like protease in yeast | S. cerevisiae expressing SARS-CoV PLpro, growth rescue | Potency, µM (highest dose often 32.9 µM), for inactives: top-dose activity, positive = growth rescue, actives largely listed as activators | actives 0.19% (n = 330,000); calls by dose curve; also: potency is read from the fitted curve at half-maximal effect; 0% is about no effect; nearly all actives have a fitted effect of over 55% in size
# An asterisk follows results filed as active; u = inconclusive; x = no result shown; [ ] = dose if it differs, or a comment. The list is not random: actives were taken first. Their share in the collection is about 21%. Unless noted, calls follow the shape of the dose curve; as a rule, active = well fitted inhibition curve with a large enough effect; inconclusive = small, poorly fitted or top-dose-only effect, or another doubt; inactive = no such curve, though single readings can be large or run the other way.
SMILES,Pf growth 96h,Shiga toxin inh,NS1 inh,Pf growth 48h,CHX counter,SARS PLP yeast
CSc1nnc(C)c(=O)n1COC(=O)/C=C/c1ccc2c(c1)OCO2,53%,41,x,6%,13,0%
CN(CC1CCOCC1)C(=O)CC1C(=O)NCCN1Cc1cccc(C(F)(F)F)c1 (stereo not given),-14%,3,10%,u,0,1%
O=C(NC1CCCCCCC1)c1cc(F)c(F)cc1Cl,u,83*,4%,54%,26*,0%
Cc1cccc(C)c1NC(=O)c1c[nH]c2ccccc12,148%,74*,-33%,128%,16*,0%
CC(C)(C)c1ccc(C(=O)N2CCN(S(=O)(=O)c3ccc(Br)s3)CC2)cc1,10µM*,x,x,6.6µM*,x,-2%
COc1ccc(Nc2ccccc2N)cc1,u,44*,x,u,28,-21%
CCN(CC)CCOc1c(Br)ccc2c1sc1nc3n(c(=O)c12)CCC3,13µM*,1,-31%,u,-4,0%
CCOc1ccc(NC(=O)Nc2ccc3nccnc3c2)cc1,u,29,-21%,-22%,4,-5%
CC1SCC(=O)N(CC(=O)Nc2ccc3c(c2)OCCO3)C1=O (stereo not given),2%,33,x,-33%[5.75 µM],33*,2%
CN1CCN(C(CC(=O)Nc2cccc(O)c2)C(=O)O)CC1 (stereo not given),u,-14,x,-7%,-2,5%
Nc1ccc(N=Nc2ccccc2)c(N)n1,50%,73*,-11%,111%,52*,-5%
COc1ccc(OCCn2c(N)nc3ccccc32)cc1,u,-8,-20%,u,1,-4%
Brc1ccccc1OCCCOc1cccc2cccnc12,u,x,-105%,57%,33*,-11%
O=C(CN1CCN(Cc2cccc(F)c2)CC1)Nc1ccccc1F,23%,-4,-1%,-9%,-2,-3%
COc1ccc(C(C)=O)cc1CC(C(=O)c1ccc(F)cc1)N(C)C (stereo not given),10µM*,22,u,u,8,-1%
CCOc1ncccc1C(=O)Nc1cc(S(=O)(=O)N2CCCCCC2)ccc1OC,7%,x,x,12%,x,-2%
Cc1cccc(-c2ccc(C=Nc3c(C)n(C)n(-c4ccccc4)c3=O)o2)c1,-21%,35,-33%,-3%,28*,11%
COc1ccc(-c2coc3cc(OC4OC(CO)C(O)C(O)C4O)ccc3c2=O)cc1 (stereo not given),12µM*,47*,1%,30%,37*,0%
CCc1c(C)sc(NC(=S)N2CC(C)OC(C)C2)c1C(=O)OC (stereo not given),350%,3,10%,u,-1,0%
Cc1ccc(S(=O)(=O)N2CCN(C(=O)CNC(=O)c3sc4ccccc4c3Cl)CC2)cc1,2%,x,x,6%,x,8%
CCCCN1C(=O)N(C)C2NC(=S)NC21 (stereo not given),21%,12,-3%,3%,-2,-1%
CCC(=O)Nc1ccc(NC(=O)c2cccc3ccccc23)cc1,8%,x,-3%,1%,-4,24%
O=C(CC1CCC1)NC(c1ccccc1)c1ccccc1,21%,-3,2%,u,1,-2%
CC1CCCCC1NC(=S)NC(=O)c1ccccc1Br (stereo not given),u,-4,19%,u,8,u
CCc1cc(SC#N)cc(CC)c1NC(=O)CCl,u,-2,u,10µM*,-1,u
Cc1ccc(N2C(=O)N(CC(=O)N3CCOCC3)C(=O)C2C)cc1 (stereo not given),10%,13,x,5%,8,0%
Cc1ccc(-c2[nH]ncc2/C=N/n2c(COc3ccccc3)nc3ccccc3c2=O)cc1,10µM*,42,12%,12µM*,29*,-6%
CCn1c(C)nc2cc(C(=O)N/N=C/c3cccc(OC)c3O)ccc21,u,60*,-8%,u,18,8%
CCOC(=O)c1cc2c(=O)n3ccccc3nc2n(CCCOC)c1=NC(=O)c1ccncc1,u,-3,6%,-19%,-3,-1%
